Assay outcomes (PubChem)
Sampled rows, rich in hits. Any-hit rate of the full collection: about 2.1%.
IEC-6 tox = IEC-6 cytotoxicity, counter-screen for KLF5 inhibitors; luminescence viability; AID 1825; inhibition, % at 5 µM; 290,000 compounds, 0.78% hits; in the data active = inhibition above about 22%;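 note: 0% = plate median of test compound wells and 100% = cytotoxic reference compound wells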
APP transl inh = APP translation inhibition; SH-SY5Y APP 5'UTR-luciferase reporter, luminescence; inhibition, % at 2 µM; 190,000 compounds, 0.82% hits; AID 1285;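 active = inhibition above a set limit, derived from the sample mean plus 3 SD, cut at about 45% in these data; inconclusive = one replicate passes the limit while the other fails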
aSyn 5UTR inh = 5' untranslated region of α-synuclein, MLPCN primary screen. 300,000 compounds, 0.82% hits. alpha-synuclein 5'UTR reporter, inhibitor activity. inhibition, % (tested at 7.5 µM). AID 1813; in the data active = inhibition above about 60%; inconclusive = no clear call, values can overlap the other calls;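 note: H4 neuroglioblastoma cells stably carrying SNCA 5'UTR luciferase fusion; 0% = DMSO wells and 100% = positive control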
BaF3 tox = reduces parental Ba/F3 cell viability, JAK2V617F counter-screen; inhibition, % at 5.6 µM; AID 1486; 220,000 compounds, 1.1% hits; CellTiter-Glo ATP luminescence;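 active = inhibition above a per-campaign cutoff, the mean inhibition of all tested compounds plus 3 SD, cut at about 27% in these data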;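 note: 0% = DMSO wells and 100% = JAK Inhibitor I control wells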
Ba/F3 V617F tox = reduce viability of Ba/F3 cells dependent on JAK2V617F. Ba/F3 EpoR-JAK2V617F viability, ATP luminescence. inhibition, % at 5.6 µM. 220,000 compounds, 1.1% hits;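 active = inhibition above the campaign mean plus 3 SD over all tested compounds, cut at about 24% in these data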;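 note: cytokine-independent growth of Ba/F3 cells driven by EpoR plus mutant JAK2; 0% = DMSO-treated cells and 100% = JAK inhibitor I control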
KLF5 inhibitor = inhibitors of KLF5 expression | DLD-1 KLF5 promoter-luciferase reporter, luminescence | inhibition, % at 5 µM | 290,000 compounds, 0.23% hits | AID 1700;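 active = inhibition above a per-plate limit of that plate's mean compound inhibition plus 3 SD, cut at about 60% in these data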;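 note: 0% = DMSO wells and 100% = LY294002 at 200 µM; higher means less KLF5 promoter-driven luciferase light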
BaF3 parental 2 = counter-screen for JAK2V617F inhibitors: parental Ba/F3 viability inhibitors. shares compounds with Ba/F3 V617F tox. inhibition, % at 5.6 µM. CellTiter-Glo luminescence; cells kept alive by added IL-3. 580 compounds, 31% hits. AID 1520;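 active = cell growth inhibition above the hit limit set in the earlier mutant JAK2 cell screen, cut at about 27% in these data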;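 note: plate controls were DMSO-treated cells for no effect and JAK Inhibitor I control wells for full effect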
JAK2V617F confrm = Ba/F3 EpoR-JAK2V617F viability loss, confirmation | shares compounds with Ba/F3 V617F tox | CellTiter-Glo luminescence | inhibition, % at 5.6 µM | 580 compounds, 66% hits | AID 1521;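 active = mean inhibition above the hit cutoff derived in the earlier primary screen, cut at about 25% in these data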;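 note: 0% = DMSO-treated cells and 100% = JAK inhibitor I control wells; higher means lower luminescence from reduced cell ATP and viability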
* = called active by the depositor; ? = inconclusive; . = no result given.

SMILES | IEC-6 tox | APP transl inh | aSyn 5UTR inh | BaF3 tox | Ba/F3 V617F tox | KLF5 inhibitor | BaF3 parental 2 | JAK2V617F confrm
Oc1ccc(Cl)cc1CNc1ccc(Br)cn1 | -0.7 | -59.4 | -141.8 | 12.6 | 26.9* | -162.3 | 5.8 | 30.9*
O=C(OCn1ncc(Cl)c(Cl)c1=O)c1ccc(F)cc1 | 13.5 | 96.7* | -21.6 | 1.8 | 32.2* | -19.1 | 9.5 | 97.3*
CCOC(=O)c1[nH]c(C)c(C(=O)NC2CCCCC2)c1C | 5.8 | -0.1 | 11.2 | 5.7 | 100.0* | -40.2 | -5.4 | -20.8
CCOc1ccc(N(C)S(=O)(=O)c2cc(-c3cc(C)no3)ccc2C(C)C)cc1 | 1.1 | . | -12.6 | . | . | -15.6 | . | .
COc1ccc(CC(=O)N/N=C/c2c(C)n(C)c3ccccc23)cc1OC | 13.9 | . | 38.9 | 1.4 | 4.2 | 21.9 | . | .
C=CCn1c(CNC(=O)c2ccco2)nnc1SCC(=O)N1c2ccccc2Sc2ccccc21 | 2.7 | -2.3 | 17.5 | 22.1 | 71.5* | 9.6 | -1.2 | -0.8
c1ccc(Sc2cccc3ccccc23)c(CNC2=NCCN2)c1 | 9.3 | -11.9 | ? | 10.1 | 34.4* | -11.8 | 39.3* | 47.9*
CN(CC(=O)Nc1cccc(F)c1)C(=O)c1cc([N+](=O)[O-])ccc1N1CCCCC1 | . | . | -13.1 | . | . | . | . | .
Cc1ccc(N(CC(O)CN2C(=O)NC(C)(C)C2=O)S(=O)(=O)c2ccc(C)cc2)cc1 (configuration not stated) | 1.3 | . | -15.8 | 1.7 | 25.4* | 1.1 | 0.3 | -1.1
CC(C(=O)NCc1ccccc1Cl)n1cc([N+](=O)[O-])cn1 (configuration not stated) | -2.5 | . | 14.0 | . | . | -27.1 | . | .
Nc1nc2ncc(CNc3ccc(C(=O)N[C@@H](CCC(=O)O)C(=O)O)cc3)nc2c(=O)[nH]1 | -1.2 | . | 8.6 | . | . | -22.4 | . | .
COc1cccc(N2C(=O)Nc3ccc(Br)cc3C2(O)C(=O)NCCCN(C)C)c1 (configuration not stated) | -1.7 | . | 13.4 | . | . | -3.6 | . | .
COC(=O)c1cccc(Nc2ncnc3ccc(C)cc23)c1 | 1.9 | -7.5 | -88.1 | 4.7 | -4.2 | -33.7 | . | .
O=C(NCC(c1ccco1)N1CCc2ccccc2C1)C(=O)Nc1ccc(F)cc1F (configuration not stated) | . | . | -21.1 | . | . | . | . | .
COCCNC(=O)CN(C(=O)c1ccc(N2CCCC2)nc1)c1ccccc1 | 0.7 | 2.1 | . | 9.1 | 63.6* | -29.7 | -4.2 | -5.2
Cc1ccc(/C=N/NC(=O)C(=O)N/N=C/c2ccc(C)o2)o1 | -1.6 | 7.1 | 13.3 | 0.5 | 44.8* | -44.3 | -5.5 | -12.1
CC(=O)c1cccc(NC(=O)/C=C/c2ccc([N+](=O)[O-])s2)c1 | -3.4 | 81.4* | -326.0 | 6.8 | 101.2* | -1.4 | 106.1* | 100.0*
CC(=O)Nc1ccc(NC(=O)c2cc(C)nn2-c2ccccc2)cc1 | -1.9 | 9.5 | -7.7 | 6.4 | 0.8 | -22.9 | . | .
CC(C)CCc1noc(CN2CCN(c3ccc(Cl)cn3)CC2)n1 | -3.5 | -14.1 | -22.6 | 1.7 | -1.2 | 4.0 | . | .
O=C(Nc1nc(=O)c2ccccc2s1)c1ccccc1 | 0.9 | -65.6 | -156.6 | 15.1 | 29.0* | 0.1 | -2.5 | -11.6
COc1ccc(C(=O)/C=C/N(C)C)cc1OC | -2.3 | 8.0 | . | 5.3 | 4.5 | 15.2 | . | .
Cc1nc([N+](=O)[O-])c(Br)n1Cc1ccc(Cl)c(Cl)c1 | 13.8 | 21.4 | -44.4 | -1.8 | 46.4* | 8.7 | 1.5 | 84.6*
Cc1nc(NCc2ccccc2)[nH]c(=O)c1CCC(C)C | 3.9 | -0.9 | -24.2 | -4.0 | 52.6* | 13.3 | -1.4 | -3.0
N#CC1=C(N)Oc2cc(O)ccc2C1c1cccnc1 (configuration not stated) | -4.4 | -11.5 | 2.3 | 2.9 | -4.2 | -11.7 | . | .
CCOc1ccccc1N1CCN(Cc2cccc(OC)c2O)CC1 | -1.2 | 6.2 | -2.1 | 4.0 | 40.1* | 10.9 | -5.5 | 3.7
SMILES | IEC-6 tox | APP transl inh | aSyn 5UTR inh | BaF3 tox | Ba/F3 V617F tox | KLF5 inhibitor | BaF3 parental 2 | JAK2V617F confrm
Fc1ccc(N2CCN(Cc3ccccn3)CC2)cc1 | -1.7 | -4.5 | -24.5 | -0.7 | 63.2* | -11.1 | -4.7 | -7.2
CCOc1cc(Br)ccc1S(=O)(=O)NCc1ccccc1 | 8.5 | 1.4 | -17.4 | 3.0 | 101.4* | -6.0 | -3.9 | 6.6
CC(=O)N1CCN(c2ccc(NC(=O)c3ccc(Br)o3)cc2Cl)CC1 | -4.3 | -11.5 | -51.4 | 1.9 | -1.8 | -61.6 | . | .
Cc1ccccc1NC(=O)COC(=O)c1cc(=O)c2ccccc2o1 | -3.7 | -2.0 | -3.0 | -1.1 | -4.8 | -32.6 | . | .
COc1cc(C(=O)OCC(C)=O)ccc1OCc1c(C)noc1C | 14.0 | 13.8 | -11.6 | 24.1 | 38.9* | 28.2 | 15.4 | 25.6*
Oc1ccc(-c2nc3ccc4ccccc4c3c3c2CCC3)cc1O | 0.9 | 1.1 | -151.2 | 2.5 | 62.8* | -32.5 | 53.0* | 97.5*
Cc1cccc(NC(=O)NCCN2CCN(c3ccccc3)CC2)c1C | 3.3 | . | 12.7 | . | . | -3.7 | . | .
COc1ccc(OCC(O)Cn2c(=N)n(Cc3ccccc3)c3ccccc32)cc1 (configuration not stated) | 17.9 | 3.7 | 2.0 | 22.6 | 68.5* | 0.6 | 5.0 | 34.9*
CCCNC(=O)c1nnsc1S(=O)c1ccc(Cl)cc1 (configuration not stated) | 13.9 | 94.5* | -53.9 | -2.6 | 54.8* | 4.8 | 41.6* | 99.1*
C=CCn1c(SCC(=O)c2ccc(O)c(O)c2)nnc1-c1ccccc1OC | 3.3 | 1.6 | 9.2 | 11.4 | 34.4* | 15.1 | 0.4 | 13.6
COc1ccccc1N1CCN(CCOc2c(OC)cccc2OC)CC1 | 6.5 | 11.7 | 20.4 | 4.6 | 26.0* | -1.3 | -2.6 | 22.1
CCC(=O)Nc1cccc(-c2cc3ccccc3oc2=O)c1 | 6.9 | -39.8 | -58.2 | 0.3 | 0.3 | -25.6 | . | .
COc1ccc(Nc2nc(-c3cc4cccc(OC)c4oc3=O)cs2)cc1 | 3.9 | -24.2 | -83.0 | 5.0 | 2.2 | 15.9 | . | .
CCc1noc(C)c1C(=O)Nc1ccccc1C(C)(C)C | 1.5 | . | 8.8 | . | . | -15.9 | . | .
COc1ccc(Nc2ccc3c(c2)=NC2(CCCCC2)[N+]=3[O-])cc1 | 9.4 | 49.2* | -87.0 | 2.2 | 44.2* | -28.2 | 18.8 | 99.7*
CCN(CC)S(=O)(=O)c1cccc(C(=O)N[C@H](C(=O)Nc2nc3ccc(F)cc3s2)C(C)C)c1 | 8.4 | -17.0 | -82.8 | 0.6 | 66.0* | -5.2 | -0.7 | 13.5
COc1ccc(C(=O)Nn2c(C)nc3ccccc3c2=O)cc1[N+](=O)[O-] | 4.1 | . | 4.2 | . | . | -14.4 | . | .
Cc1sc2ncnc(NCc3cccs3)c2c1C | 11.5 | -11.1 | 19.0 | 21.2 | 33.6* | -10.3 | 42.6* | 64.2*
O=C(COC(=O)c1ccncc1)Nc1cc(Cl)ccc1Cl | -2.6 | 17.9 | 19.5 | 3.9 | 44.9* | -11.9 | -4.8 | -1.1
